Structures are written as SMILES. “And” between values parts separate entries of the source, which are not always exact repeats. Identical values can stand only once. In all, about 350,000 compounds went through this assay and about 6,000 (1.7%) were called active. Inconclusive results (about 5%) are left out. Cut-off read from the data, not from the text of the source: active = CPE inhibition above about 20% (passing the limit was not always enough); inconclusive = no clear call, values can overlap the other calls; tested in BHK-21 cells. The full list was thinned out, with actives kept by preference. Some compounds were tested as several samples or in several runs, with calls that do not always agree.

The assay is described as follows: protection of cells from dengue 2 killing – plate reader, single concentration, primary screen (AID 651640).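 Note: 0% = median of neutral control wells and 100% = median of positive control wells.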 The following applies: DENV2-infected cells, cytopathic effect rescue, at 9.99 µM, stronger effect = higher value.
In the case of `C[C@@H]1CN([C@@H](C)CO)C(=O)c2cc(NC(=O)Nc3ccc4c(c3)OCO4)ccc2O[C@@H](C)CCCCO[C@@H]1CN(C)C(=O)Nc1ccc2c(c1)OCO2`, the CPE inhibition was 0.286% (inactive).
For the compound `C[C@@H]1CN([C@@H](C)CO)S(=O)(=O)c2ccc(C#CC(C)(C)O)cc2O[C@H]1CN(C)C(=O)CN(C)C`, the CPE inhibition was 14.1% (inactive).
The value for `COc1ccc(NC(=O)N(C)C[C@@H]2OCCCC[C@H](C)Oc3ccc(NC(=O)c4ccccc4)cc3C(=O)N([C@H](C)CO)C[C@H]2C)cc1` was -12.7% (inactive); that for `COc1ccc(S(=O)(=O)Nc2ccc3c(c2)CC(=O)N([C@H](C)CO)C[C@H](C)[C@@H](CN(C)C(=O)NC(C)C)O3)cc1` was 21.3% (active).
Under `O=C(C[C@H]1CC[C@@H]2[C@H](COC[C@H](O)CN2C(=O)c2ccc3c(c2)OCO3)O1)NC1CCC1` stands 2.16% (inactive).
The value for `C[C@@H]1CN([C@H](C)CO)C(=O)c2cc(C#CCN(C)C)cnc2O[C@@H]1CN(C)C(=O)Cc1cccnc1` was 6.92% (inactive); that for `CCCNC(=O)C[C@@H]1CC[C@@H]2[C@H](COc3ccc(NC(=O)C4CCOCC4)cc3C(=O)N2C)O1` was 11.7% (inactive).
Consider `C[C@@H]1CN([C@H](C)CO)C(=O)c2cc(NC(=O)C3CCCCC3)ccc2O[C@@H]1CN(C)CC1CCCCC1`, for which the CPE inhibition was 22.8% (active).
With `Cc1ccc(S(=O)(=O)Nc2ccc3c(c2)C(=O)N([C@@H](C)CO)C[C@H](C)[C@@H](CN(C)C(=O)Nc2ccc(F)cc2)OCCCC[C@H](C)O3)cc1`, the CPE inhibition is 0.458% (inactive).
As to `CCCC(=O)N1CCC2(CC1)CN(C(=O)C1CCCCC1)[C@@H](CO)c1[nH]c3cc(OC)ccc3c12`, the CPE inhibition is 0.105% (inactive).
The value for `COc1cc2c(cc1OC)CN(CC(=O)Nc1ccc(F)cc1)CC2` was -5.5% (inactive); that for `COc1ccc(S(=O)(=O)N(C)C[C@@H]2Oc3ccc(NC(=O)Cc4ccccc4)cc3CC(=O)N([C@@H](C)CO)C[C@H]2C)cc1` was -3.88% (inactive); that for `COc1ccc(C2(C)NC(=O)N(CC(=O)c3ccc4c(c3)OCO4)C2=O)cc1` (stereo unspecified) was 53.4% (active).
Take `CC(=O)N1[C@H](CO)[C@H](c2ccccc2)C12CN(C(=O)c1ccccn1)C2`: the CPE inhibition is 3.27% (inactive).
Under `O=C(CN1CCOCC1)Nc1ccccc1` stands 1.83% (inactive); under `O=C(CN1CCc2cc3c(cc2C1)OCCCO3)Nc1ccccc1`, 28.1% (active).
Under `COCC#Cc1cnc2c(c1)C(=O)N([C@H](C)CO)C[C@H](C)[C@H](CN(C)C(=O)Cc1cccnc1)O2` stands -4.96% (inactive).
The value for `C[C@H](CO)N1C[C@H](C)[C@H](CN(C)C(=O)Nc2ccc(F)cc2)Oc2c(NC(=O)c3cnccn3)cccc2C1=O` was 29.3% (active).
Consider `COC(=O)C[C@@H]1C[C@@H]2c3cc(NC(=O)NC4CCCC4)ccc3O[C@@H]2[C@@H](CO)O1`, for which the CPE inhibition is -3.24% (inactive).
The value for `COCC(=O)N(C)C[C@H]1Oc2cc(Br)ccc2S(=O)(=O)N([C@H](C)CO)C[C@H]1C` was 21.7% (inactive) and 31.3% (active); that for `Cc1noc(C)c1NC(=O)N(C)C[C@@H]1OCCCC[C@H](C)Oc2ccc(NC(=O)c3ccccc3)cc2C(=O)N([C@@H](C)CO)C[C@@H]1C` was 16.5% (inactive).
Under `N#Cc1cccc(-c2ccc([C@H]3[C@@H](CO)N[C@@H]3CNC(=O)C3CCC3)cc2)c1` stands -1.99% (inactive); under `CCCNC(=O)[C@H]1[C@H](CO)[C@H]2Cn3c(ccc(-c4cccc(F)c4)c3=O)[C@@H]1N2C(=O)CC`, 0.06% (inactive); under `COCCn1c(SCC(=O)Nc2ccc(F)cc2F)nc2c(c1=O)SCC2`, -1.37% (inactive).
For `Cc1cc(C)n(CCNS(=O)(=O)c2ccc(Cl)cc2)n1`, the CPE inhibition is 8.8% (inactive).
Under `C[C@@H]1CN([C@@H](C)CO)C(=O)c2cc(N(C)C)ccc2O[C@@H](C)CCCCO[C@@H]1CN(C)C(=O)CCC(F)(F)F` stands 5.58% (inactive).
Under `CC(C)(C)[S@](=O)N1Cc2cc(C(=O)N3CCCCC3)nc(-c3cccc(Br)c3)c2[C@@H]1CCO` stands 41.3% (active); under `C[C@@H]1CN([C@H](C)CO)C(=O)c2cc(C3=CCCC3)cnc2O[C@H]1CN(C)C`, 0.588% (inactive).
Under `COc1ccc(S(=O)(=O)N(C)C[C@H]2OCCCC[C@@H](C)Oc3ccc(NC(=O)NC(C)C)cc3C(=O)N([C@H](C)CO)C[C@H]2C)cc1` stands -2.15% (inactive); under `O=C(Nc1ccccc1F)N1CCCCN2[C@H](CO)[C@@H](c3ccc(-c4cccnc4)cc3)[C@H]2C1`, 5.39% (inactive); under `Cc1ccccc1NC(=O)Cc1nc(COC(=O)C(C)(C)Oc2ccc(Cl)cc2)cs1`, 45.3% (active).
Turning to `COc1ccc(CCC(=O)N2CCN(S(=O)(=O)c3ccc(OC)cc3)CC2)cc1`, the CPE inhibition was -8.26% (inactive).
As for `C[C@H]1CN([C@@H](C)CO)C(=O)c2cc(C#CCN(C)C)cnc2O[C@H]1CN(C)C(=O)Cc1ccccc1`, the CPE inhibition is -2.97% (inactive).
Under `O=S(=O)(N[C@@H]1CC[C@@H](CCn2cc(-c3ccccn3)nn2)O[C@@H]1CO)c1cccc(Cl)c1` stands 14.3% (inactive).
Regarding `COCC#Cc1cnc2c(c1)C(=O)N([C@@H](C)CO)C[C@@H](C)[C@@H](CN(C)C(=O)Nc1ccccc1OC)O2`, the CPE inhibition is 8.53% (inactive).
The value for `O=C(c1ccccc1)N1C[C@H]2[C@@H](c3ccccc31)[C@H](CO)N2Cc1ccccc1F` was -4.2% (inactive); that for `CN1[C@@H]2CN(C(=O)C3CCCCC3)c3ccccc3[C@@H]2[C@@H]1CO` was -5.31% (inactive).
Take `C[C@@H]1CCCCO[C@@H](CN(C)S(C)(=O)=O)[C@H](C)CN([C@@H](C)CO)C(=O)c2cc(NC(=O)Nc3ccc4c(c3)OCO4)ccc2O1`: the CPE inhibition was 12.2% (inactive).
On to `C[C@@H]1CN([C@@H](C)CO)S(=O)(=O)c2ccc(-c3ccccc3F)cc2O[C@H]1CN(C)Cc1cncnc1`, for which the CPE inhibition is -7.02% (inactive).
Under `COc1ccc(S(=O)(=O)N(C)C[C@@H]2OCCCC[C@H](C)Oc3ccc(NC(=O)NC4CCCCC4)cc3C(=O)N([C@H](C)CO)C[C@H]2C)cc1` stands -9.88% (inactive); under `C[C@@H]1CN([C@H](C)CO)C(=O)c2cc(NC(=O)CCN3CCOCC3)ccc2O[C@H]1CN(C)Cc1ccc(Oc2ccccc2)cc1`, 25.3% (active); under `COc1ccc2c(c1)[C@H]1[C@H](CO2)[C@H](c2ccccc2)[C@]2(C)C(=O)Nc3cc(F)c(F)cc3C(=O)N12`, -1.62% (inactive).
In the case of `CNC(=O)C[C@@H]1CC[C@@H]2[C@@H](COc3ccc(NC(=O)c4ccc(F)cc4)cc3C(=O)N2C)O1`, the CPE inhibition is -2.03% (inactive).
The value for `CN(C)CC(=O)N[C@H]1CC[C@H](CCNC(=O)Nc2ccc(F)cc2)O[C@H]1CO` was 6.32% (inactive).
`COCC#Cc1cnc2c(c1)C(=O)N([C@@H](C)CO)C[C@@H](C)[C@H](CN(C)C(=O)C1CCOCC1)O2`: the CPE inhibition was 4.93% (inactive).
As to `COc1cccc(-c2cn(CC[C@H]3CC[C@H](NC(=O)CN(C)C)[C@H](CO)O3)nn2)c1`, the CPE inhibition was -8.73% (inactive).
The value for `COc1ccc(NC(=O)Nc2cccc3c2O[C@H](CN(C)S(=O)(=O)c2ccc(F)cc2)[C@H](C)CN([C@H](C)CO)C3=O)cc1` was -3.75% (inactive); that for `CSc1ccc(Oc2cccc3c2S(=O)(=O)N([C@H](C)c2ccccc2)C[C@@H](COCc2ccccc2)O3)cc1C` was 12% (inactive); that for `COc1cc2c(cc1OC)C(Nc1ccc(S(N)(=O)=O)cc1)=NC(C)(C)C2` was 23.5% (active).
Take `CC(C)C#Cc1ccc2c(c1)O[C@@H](CN(C)C(=O)Nc1ccccc1)[C@H](C)CN([C@H](C)CO)S2(=O)=O`: the CPE inhibition was -2.16% (inactive).
Under `CCN1CCN(C(=O)N(Cc2ccc(Cl)cc2)S(=O)(=O)c2ccc(C)cc2)CC1` stands -3.82% (inactive).
With `CN(C)CC(=O)N[C@@H]1C[C@@H]2O[C@H](CO)CC[C@@H]2O[C@@H]1CCc1ccc(C#Cc2ccccc2)cc1`, the CPE inhibition was 6.51% (inactive).
The value for `O=C([C@H]1[C@H](CO)[C@H]2Cn3c(ccc(C4=CCCC4)c3=O)[C@@H]1N2C(=O)c1ccncc1)N1CCCCC1` was -10.6% (inactive).
The value for `C[C@@H]1CN([C@@H](C)CO)C(=O)c2cccc(N(C)C)c2O[C@@H]1CN(C)S(C)(=O)=O` was 1.61% (inactive).
Under `Cc1noc(C)c1S(=O)(=O)Nc1ccc2c(c1)C(=O)N([C@@H](C)CO)C[C@@H](C)[C@@H](CN(C)C)O2` stands 1.2% (inactive).
Turning to `N#C[C@H]1[C@@H](c2ccccc2C2=CCCC2)[C@H](CO)N1C(=O)c1cccc(F)c1`, the CPE inhibition was 19.5% (inactive).
The value for `C[C@@H]1CN([C@H](C)CO)C(=O)c2cc(NC(=O)Cc3ccccc3)ccc2O[C@H]1CN(C)S(=O)(=O)c1cn(C)cn1` was 0.292% (inactive); that for `C[C@@H]1CN([C@H](C)CO)C(=O)c2cccc(NC(=O)c3ccncc3)c2O[C@@H]1CN(C)S(=O)(=O)c1cn(C)cn1` was 15% (inactive); that for `CN1C(=O)c2cc(NC(=O)C3CCCC3)ccc2OC[C@@H]2O[C@@H](CC(=O)NCCc3ccncc3)CC[C@@H]21` was 26.3% (active).
Under `O=C(COc1ccc2c3c(c(=O)oc2c1)CCCC3)NCC(O)c1ccccc1` (stereo unspecified) stands 3.96% (inactive); under `CN(C)CC(=O)N[C@@H]1CC[C@@H](CCn2cc(C3CC3)nn2)O[C@H]1CO`, 13.8% (inactive).
Under `C[C@H]1CN([C@@H](C)CO)S(=O)(=O)c2ccc(C3=CCCC3)cc2O[C@H]1CN(C)C(=O)Nc1ccc2c(c1)OCO2` stands -1.69% (inactive).
Take `Cc1ccc(-c2ccc(CN3C(C)C(=O)N(Cc4cn(CCC5OCCCO5)nn4)CCS3(=O)=O)cc2)cc1` (stereo unspecified): the CPE inhibition was 86.5% (active).
With `CO[C@H](CN(C)S(=O)(=O)c1ccc(C)cc1)[C@@H](C)CN(Cc1ccccc1Cl)[C@@H](C)CO`, the CPE inhibition was -6.58% (inactive).
The value for `O=S(=O)(c1ccccc1)N1CC[C@@H]2[C@@H](CO)Nc3ccc(-c4ccccc4F)cc3[C@@H]21` was 16.3% (inactive); that for `COc1ccc(C#Cc2ccc([C@@H]3[C@@H](CO)N4CCCCN(C(=O)c5ccncc5)C[C@@H]34)cc2)cc1` was 50.9% (active); that for `N#Cc1cccc(-c2ccc(C3[C@H]4CNC[C@@H]3N4Cc3cncnc3)cc2)c1` (stereo partly specified) was -5.94% (inactive).
Take `O=C(C[C@@H]1CC[C@@H]2[C@H](COC[C@H](O)CN2C(=O)c2ccc3c(c2)OCO3)O1)NC1CCCC1`: the CPE inhibition is -0.397% (inactive).
With `Cc1cccc(-c2ccc([C@H]3[C@@H](CO)N4CCCCN(Cc5cncnc5)C[C@H]34)cc2)c1`, the CPE inhibition was 5.45% (inactive).
Under `C[C@H]1CN([C@@H](C)CO)C(=O)Cc2cc(NC(=O)C3CCCCC3)ccc2O[C@H]1CN(C)C(=O)Nc1ccc(C(F)(F)F)cc1` stands -1.37% (inactive).
Regarding `C[C@@H]1CN([C@@H](C)CO)C(=O)c2cc(NC(=O)Nc3ccc(C(F)(F)F)cc3)ccc2O[C@@H](C)CCCCO[C@H]1CN(C)C(=O)c1ccccc1`, the CPE inhibition was 25.6% (active).

The values are drawn from PubChem BioAssay AID651640 (Broad Institute, 2012).
